# Screening data deposited in PubChem BioAssay by National Center for Advancing Translational Sciences (NCATS).
# Giardia killer: Small Molecules that selectively kill Giardia lamblia: qHTS. Giardia lamblia trophozoite viability. actives 0.15% (n = 340,000). AID 540267, 2011. activity change, % at 7.66 µM, hits read low; in the data active means activity change below about -80%; inconclusive means between about -30% and that limit;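 further: parasites exposed to compound for two days anaerobically before the ATP read; on the % scale 0 is the no-effect control and ±100 the full control effect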
#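 Viability, read as ATP luminescence: trophozoites at 100 cells/well, compound added, 48 hrs anaerobic at 37 deg C, then 15-30 min room-temperature development before reading.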
# ERG-DNA inh: qHTS for Small Molecule Inhibitors of the ERG Ets/DNA interaction | Transcriptional regulator ERG (Homo sapiens), P11308 | fluorescence polarization, His-ERG Ets domain / labelled DNA | Potency, µM (highest dose often 76.9 µM), inactives show top-dose FP activity, negative = inhibition, usual class: inhibitors | actives 0.028% (n = 370,000); active means well fitted inhibition curve with a large enough effect in the polarisation, with a control signal flat; inconclusive means small, poorly fitted or top-dose-only effect, or effect the other way, or a change in a side signal; inactive means no such curve, though single readings can be large or run the other way; the % refers to the polarisation;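 further: polarization taken with two DNA probes labelled with fluorescein and Texas red; potency means the concentration at half of the fitted maximal effect; % of control where 0% means no effect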
#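 His-tagged ERG Ets domain (1 uM in the protein solution; 300mM KCl, 50mM Tris-HCl, 1mM EDTA, 1mM DTT, pH 7.5) received compound, then a probe mix of 5 nM fluorescein-DNA and 100nM Texas-615-DNA. Fluorescence polarization was read for both dyes.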
# Integrin act MD: qHTS for Activators of Integrin-Mediated Alleviation for Muscular Dystrophy; alpha7betagal myoblasts, beta-gal FDG fluorescence, 48 h; Potency, µM (titrated, usually from 38.3 µM), without a hit: top-dose activation, actives largely listed as activators; actives 0.064% (n = 350,000); AID 624291, 2012;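 further: potency means the concentration at half of the fitted maximal effect; 100% = response of the positive control SU9516; nearly all actives have a fitted effect of over 60% in size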
#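 alpha7betagal+/- myoblasts (passage 13, 250/well) treated 48 h at 37C with compounds at 1:260 dilution of DMSO stock. Lysed, then beta-galactosidase activity read as FDG fluorescence (ex 480/em 540) after 30 min, with pre-read for autofluorescence.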
# RORgamma inh: qHTS for inhibitors of ROR gamma transcriptional activity; Drosophila S2 Gal4-RORgamma UAS-luciferase reporter, 20 h; Potency, µM (doses to about 53.6 µM), inactives show top-dose activity change, negative = inhibition, usual class: inhibitors; actives 5.4% (n = 310,000); AID 2551, 2010; further: potency means the concentration at half of the fitted maximal effect; on the % scale 0 is the no-effect control and ±100 the full control effect; nearly all actives have a fitted effect of over 60% in size
# Target sequence (P51450 whole entry, looked up, the tested form may be a part): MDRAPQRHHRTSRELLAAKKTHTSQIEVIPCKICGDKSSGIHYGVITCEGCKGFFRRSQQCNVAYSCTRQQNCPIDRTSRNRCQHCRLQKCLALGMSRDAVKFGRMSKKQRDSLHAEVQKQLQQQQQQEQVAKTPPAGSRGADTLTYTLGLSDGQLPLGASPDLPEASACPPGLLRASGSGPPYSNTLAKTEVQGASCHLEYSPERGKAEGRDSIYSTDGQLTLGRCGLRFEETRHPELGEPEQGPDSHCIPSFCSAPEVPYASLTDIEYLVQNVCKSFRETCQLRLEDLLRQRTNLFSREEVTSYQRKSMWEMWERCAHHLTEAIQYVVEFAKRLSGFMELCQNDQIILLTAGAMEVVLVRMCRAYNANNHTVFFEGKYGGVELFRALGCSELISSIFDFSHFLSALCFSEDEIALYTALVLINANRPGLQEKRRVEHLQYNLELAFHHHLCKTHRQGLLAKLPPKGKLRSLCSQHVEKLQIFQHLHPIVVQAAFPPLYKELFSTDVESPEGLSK
#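 Luminescence from a UAS-regulated Photinus luciferase reporter in stably transfected Drosophila Schneider cells is measured; decreased signal marks ROR gamma inhibition. Fusion expression is induced by 700 uM copper sulfate for 20 hr.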
# Gal4-VP16 FLuc: VP16 counterscreen qHTS for inhibitors of ROR gamma transcriptional activity; Drosophila S2 Gal4-VP16 UAS-luciferase, luminescence, 20 h; Potency, µM (series often up to 53.6 µM), for inactives: at the highest dose activity, negative = inhibition, usual class: inhibitors; actives 3.5% (n = 310,000); AID 2546, 2010;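 further: Gal4-VP16 expression switched on by copper sulfate through the metallothionein promoter; potency means the concentration at half of the fitted maximal effect; on the % scale 0 is the no-effect control and ±100 the full control effect; nearly all actives have a fitted effect of over 50% in size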
# * marks the source's active call; other numbers are inactive results; ? = inconclusive; nt = no result given; [ ] = another dose, or the depositor's remark. The sample as a whole holds a higher share of hits than the screen did. Unless noted, the call rests on the fitted dose curve; in most records, active means well fitted curve in the direction sought with a large enough effect; inconclusive means small, poorly fitted or top-dose-only effect, or another doubt; inactive means no such curve, though single readings can be large; an effect the other way counts as inactive or inconclusive.
SMILES,Giardia killer,ERG-DNA inh,Integrin act MD,RORgamma inh,Gal4-VP16 FLuc
c1ccc2sc(N3CCCCC3)nc2c1,-8,-5%,10%,nt,nt
O=C(Nc1nnc(-c2ccncc2)o1)c1ccccc1F,18,8%,0%,?,10µM*
Cc1ccc(Cl)cc1NC(=O)Cn1c(=O)n(CCC(=O)NCc2ccc3c(c2)OCO3)c(=O)c2sccc21,nt,8%,nt,nt,nt
CCOc1ccc(NC(=O)CC2C(=O)OCCN2CC)cc1 (centres undefined),nt,8%,nt,nt,nt
CC1(C)O[C@H]2[C@@H](O1)[C@@H](C(=O)Nc1cc(F)ccc1F)O[C@@H]1OC(C)(C)O[C@@H]12,nt,0%,nt,nt,nt
C/C(=N\NC(=S)Nc1ccc(C(C)C)cc1)c1ccc2c(c1)OCO2,-12,-13%,9%,6.3µM*,?
CCOC(=O)c1ccc(NC(=S)N2CCSC2c2c(F)cc(F)cc2F)cc1 (centres undefined),4,-5%,-41%,13µM*,?
COc1ccc(NC(=S)NCc2ccc(Cl)cc2)c(OC)c1,-17,-21%,-1%,-12%[1.91 µM],?
CCOC(=O)c1cnc(-n2nc(C)cc2C)nc1NC,-25,1%,1%,1.6µM*,5.6µM*
Cn1c(=O)oc2cc(S(=O)(=O)NC(Cc3ccccc3)C(=O)NCc3ccccc3Cl)ccc21 (centres undefined),nt,2%,nt,nt,nt
COc1cccc2c1C(=O)c1c(O)c3c(c(O)c1C2=O)C[C@](O)(C(C)=O)C[C@H]3O[C@@H]1C[C@H](N)[C@H](O)[C@H](C)O1,nt,nt,nt,5.6µM*,4.5µM*
Cc1ccc(N(CC(=O)NCc2ccco2)C(=O)CCC(=O)Nc2nccs2)cc1,-19,-2%,-13%,13%,1%
CCOc1cc(/C=C2\SC(=N)N(c3nccs3)C2=O)ccc1OCCN1CCOCC1,?,-1%,-27%,0.56µM*,2.8µM*
COc1ccccc1C1=NNC(=NCc2ccccc2)SC1,3,-8%,-4%,11µM*,-5%
Cc1ccc(C)c(C(=O)COc2ccccc2[N+](=O)[O-])c1,?,-9%,-39%,-97%,13µM*
O=C(CNc1ccccc1)N/N=C/c1cn(-c2ccccc2)nc1-c1ccccc1,-5,nt,8%,-4%[10 µM],1µM*
CC(C)C(NC(=O)c1ccco1)C(=O)NC1CCCCCC1 (centres undefined),-4,-1%,20%,12%,-2%
O=c1[nH]c(NNC(=S)NC2CCCCC2)nc2c1C1(CCCC1)Cc1ccccc1-2,5,3%,?,2.8µM*,25µM*
COc1c(/C=N/Nc2nc(N3CCCCC3)nc(N3CCCCC3)n2)cccc1[N+](=O)[O-],-2,-1%,-2%,0.32µM*,14%
Cn1cc(C(=O)N/N=C/c2cccs2)c2ccccc21,-7,14%,3%,10µM*,?
C=CCn1c(O)c(N=NC(=S)Nc2cccc(OC)c2)c2ccccc21,-10,-5%,-15%,0.79µM*,2.5µM*
CCCc1nc2ccccc2c(=O)n1/N=C/c1ccc(O)cc1,-9,-1%,1%,25%,-12%
COc1cccc2c1C(=O)c1c(O)c3c(c(O)c1C2=O)C[C@@](O)(C(=O)CO)C[C@@H]3O[C@H]1C[C@H](N)[C@H](O)[C@H](C)O1,1,?,nt,3.5µM*,5.6µM*
CCn1c(=O)c(C(=O)NCCc2ccc(Cl)cc2)c(O)c2ccccc21,5,9%,13%,?,-19%
O=C(COC(=O)c1ccccn1)Nc1nc(-c2ccccc2)cs1,6,-11%,16%,?,17%
SMILES,Giardia killer,ERG-DNA inh,Integrin act MD,RORgamma inh,Gal4-VP16 FLuc
COc1cc(SC)ccc1C(=O)Nc1ccc(Cl)cn1,?,1%,14%,7.9µM*,8.9µM*
COCCNC(=O)c1ccc(S(=O)(=O)N2CCCc3ccccc32)cc1,-3,9%,-9%,-5%,16µM*
S=C1NC[C@H](CC2CCCCC2)N1CCCCC1CCCCC1,0,5%,0%,1.1µM*,3.2µM*
O=C(c1ccccc1)c1nc[nH]c1C(=O)Nc1ccccn1,2,-17%,14%,13µM*,18µM*
O=C(Nc1ccncc1)c1cn(-c2ccccc2)nc1-c1cccs1,2,?,-11%,20%,4%
C/C(=N\O)c1noc(C)c1C(=O)Nc1nccs1,4,1%,10%,-27%,6%
Cc1cc(C)cc(NC(=O)C(=O)NCC(c2cccnc2)N2CCc3ccccc32)c1 (centres undefined),nt,-3%,nt,nt,nt
Cc1ccc(Cc2cnc(NC(=O)/C(C#N)=C/c3ccc(-c4ccccc4[N+](=O)[O-])o3)s2)cc1,10,-6%,-19%,2.2µM*,4.5µM*
CCc1ccc2[nH]c3nc(SCC(=O)NNC(=O)c4ccc(C(C)(C)C)cc4)nnc3c2c1,6,-4%,18%,13µM*,0%[0.365 µM]
CC(C)Oc1ccc(C(=O)Nc2ccc(N3CCN(C(=O)c4ccco4)CC3)cc2)cc1,-16,-5%,-1%,?,21%
CC(C)CO/N=C1/C[C@@H](O)[C@@H](O)[C@@H]2[C@@H]3C(=O)N(C[C@@H]4CCCO4)C(=O)[C@H]3CC[C@H]12,nt,nt,nt,-7%[10 µM],-2%[10 µM]
CCC1CCCCC1,nt,nt,nt,1%,-1%
CCCCCCCCCn1ccc(=N)cc1,0,1%,-32%,?,1.6µM*
CCC(CO)[n+]1c(C)cc(/C=C2\Sc3ccccc3N2Cc2ccccc2)cc1C (centres undefined),2,20%,-69%,?,7.1µM*
CCCCN(CC(O)COc1cccc(C)c1)CC(O)COc1cccc(C)c1 (centres undefined),8,-6%,?,?,?
O=C(NNC(=S)Nc1ccc(F)c(Cl)c1)C1CC1,13,6%,2%,-40%,-23%
CC(=O)c1ccc(NC(=O)C[n+]2cccc(C)c2)cc1,-1,-5%,-20%,1%,-9%
COC(=O)N1[C@H](C)C=C[C@]1(Cc1ccccc1)C(=O)O,-5,8%,8%,-21%,-12%
COCCNC(=O)C(c1ccc(F)cc1)N(C(=O)CCC(=O)Nc1ccccn1)C1CCCCC1 (centres undefined),-4,1%,16%,-20%,7%
Nc1nonc1-n1nnc(C(=O)N/N=C/c2ccoc2)c1CSc1ccccc1,-8,-1%,-13%,16µM*,?
CC(C)C(=O)Nc1cccc(NC(=S)NC(=O)c2ccc([N+](=O)[O-])cc2)c1,9,-15%,-3%,11µM*,?
S=C(Nc1ccccc1Cl)NC1CCC(NC(=S)Nc2ccccc2Cl)CC1 (centres undefined),13,-2%,-36%,-31%,0%
COC(=O)N/N=C\c1c(C)[nH]n(-c2ccccc2)c1=O,-13,-5%,-6%,11µM*,?
CC(C)c1ccc(NC(=O)c2sccc2-n2cccc2)cc1,-15,9%,-21%,-2%,1%
